# HEK cytotox = HEK 293 cell cytotoxicity; HEK 293 viability, ATP luminescence (CellTiter-Glo), 48-72 h; Potency, µM (series often up to 115 µM), usual class: inhibitors; actives 6.6% (n = 94,000); AID 1345083; note: nearly all actives have a fitted effect of over 60% in size
#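 Luminescence from cellular ATP, measured with CellTiter-Glo, indicates HEK 293 viability. Cells plated at 250 cells/well are treated with compound for 48 or 72 hr at 37 degree Celsius before reagent addition.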
# FLuc inh = inhibitors of firefly (Photinus pyralis) luciferase | P08659 | purified P. pyralis luciferase, luminescence, biochemical | Potency, µM (top dose mostly 115 µM), usual class: inhibitors | actives 2.5% (n = 76,000) | AID 1347043; note: nearly all actives have a fitted effect of over 65% in size
# Target sequence (P08659 whole entry, looked up): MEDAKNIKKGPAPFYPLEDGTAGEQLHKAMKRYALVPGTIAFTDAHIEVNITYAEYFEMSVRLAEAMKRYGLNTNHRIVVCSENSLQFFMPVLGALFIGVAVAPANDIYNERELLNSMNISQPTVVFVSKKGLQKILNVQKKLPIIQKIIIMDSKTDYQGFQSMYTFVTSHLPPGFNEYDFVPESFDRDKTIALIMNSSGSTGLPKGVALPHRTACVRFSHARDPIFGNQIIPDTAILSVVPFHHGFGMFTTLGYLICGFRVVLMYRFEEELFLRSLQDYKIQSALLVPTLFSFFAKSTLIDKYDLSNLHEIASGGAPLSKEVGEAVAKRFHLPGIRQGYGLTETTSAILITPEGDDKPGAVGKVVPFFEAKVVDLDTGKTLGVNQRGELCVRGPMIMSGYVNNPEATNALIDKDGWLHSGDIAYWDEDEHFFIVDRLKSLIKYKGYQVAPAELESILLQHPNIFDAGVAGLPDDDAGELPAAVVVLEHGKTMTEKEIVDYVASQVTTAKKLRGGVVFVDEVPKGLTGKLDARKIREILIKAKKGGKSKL
#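 Luminescence read by CCD imaging after purified firefly luciferase (10nM final) was added to substrate buffer holding 10uM D-luciferin and 10uM ATP, pH 7.5, pre-dosed with compound.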
# 3T3 cytotox = cytotoxic compounds in NIH 3T3 cells. NIH 3T3 viability, CellTiter-Glo ATP luminescence, 48-72 h. Potency, µM (titrated, usually from 96.7 µM), most hits filed as inhibitors. actives 4.3% (n = 94,000); note: nearly all actives have a fitted effect of over 55% in size
#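 Mouse fibroblast NIH 3T3 cells, 400 per well, received compound via pintool and were incubated for 48 or 72 hr prior to CellTiter-Glo ATP luminescence measurement.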
# hNpr1 antagonist = blocks ANP-stimulated signaling of human Npr1 receptor | P16066 | HEK293 hNpr1 GloSensor cGMP, ANP-stimulated luminescence | Potency, µM (series often up to 46.3 µM), actives largely listed as inhibitors | actives 1.6% (n = 76,000); calls by dose curve; note: nearly all actives have a fitted effect of over 60% in size
#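 Compound pre-incubated 30 min at room temperature on GloSensor-loaded HEK293 cells stably carrying hNpr1 and the pGS-40F cGMP biosensor. Stimulation uses hNppA at 0.1 nM final; luminescence is taken at baseline and 20 min post-agonist.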
# A number is an active result; i = inactive; ? = inconclusive; nt = no result given. Only some compounds are listed: those with a hit (about 11% of all), similar ones and a draw of the others. Unless noted, calls come from the whole dose curve; as a rule, active = well fitted curve in the direction sought with a large enough effect; inconclusive = small, poorly fitted or top-dose-only effect, or another doubt; inactive = no such curve, though single readings can be large; an effect the other way counts as inactive or inconclusive.
SMILES,HEK cytotox,FLuc inh,3T3 cytotox,hNpr1 antagonist
Cc1nn(C)c(C)c1CCN(C)C(=O)CCC1CCN(C(=O)c2ccccc2F)CC1,i,i,i,i
COc1ccccc1-c1[nH]nc2ncc(-c3ccccc3O)nc12,?,i,?,i
Nc1nc(C2CC(N)C2)cc(N2CCCN(Cc3cccs3)CC2)n1 (centres undefined),44.7µM,i,?,i
COc1ccc(NC(=O)C2(C)CCCc3cnc(Nc4cccnc4)nc32)cc1 (centres undefined),i,i,35µM,i
O=C(NC1CCCC1)c1csc(N2CCN(c3ccccc3F)CC2)n1,?,i,25µM,?
CC1Oc2ccc(NC(=O)c3ccc(Cl)cc3)cc2CN(Cc2cc(F)cc(F)c2)C1=O (centres undefined),20µM,i,?,i
CCn1ncc(N2CCCC(CC(=O)N3CCN(c4cccc(Cl)c4)CC3)C2)cc1=O (centres undefined),35µM,i,?,?
Cc1noc(C)c1-c1cc2c(cc(C)n2C)c(-c2cccnc2)n1,?,i,?,i
COCCNC(=O)c1coc(COc2ccc3c(c2)C(c2cccc(F)c2)N(C(=O)C2CC2)CC3)n1 (centres undefined),?,i,?,i
Cc1oc2ccn(Cc3ccccc3F)c(=O)c2c1C(=O)NCc1cc(F)cc(F)c1,35µM,i,?,i
COC1CN(c2cccc(F)c2)C12CCN(S(=O)(=O)c1cccc(F)c1)CC2 (centres undefined),28.2µM,nt,?,nt
COc1cc(Cl)c(C)cc1NC(=O)Cn1cccc1-c1nc(-c2ccc3c(c2)OCO3)no1,i,i,i,i
Cc1ccc(C)c(-c2cc3c(=O)n(CCNC(=O)c4ccc(C#N)cc4)ccn3n2)c1,13µM,i,?,i
N#Cc1cccnc1-c1ccc(C(=O)N2CCC(NC(=O)Cc3ccc(F)cc3)CC2)cc1,i,nt,i,nt
Cc1ccc([S+](=O)([O-])N2CCc3nc(-c4ccc(Cl)cc4)nc(-c4ccccc4)c3C2)cc1,?,28µM,i,i
O=C(C1CCCC1)N1CCN(c2ccnc3ccnn23)CC1,i,nt,i,nt
COCCn1c(=O)n([C@H]2CCCN(S(=O)(=O)c3cccc(OC)c3)C2)c2ncccc21,?,i,i,i
C=CCOc1c(OC)ccc2c1CN(C1CCCC1)C(=O)CCN2CC(O)COc1ccccc1 (centres undefined),?,nt,40µM,nt
O=C(NCCNC(=O)C1CCCC1)c1cccc(-c2ccc(C(F)(F)F)cc2)c1,?,nt,i,nt
COc1ccc(-c2nnc3ccc(Nc4cccc(OC)c4)nn23)nc1,?,i,?,i
CCOc1ccc(NC(=O)Cn2cccc2-c2nc(-c3ccccc3)no2)cc1,28.2µM,i,?,i
O=C1Nc2ccc(-c3ccccc3F)cc2C(=O)N2CCN(C(=O)c3ccccc3)C[C@H]12,?,i,?,i
O=C(NC1CCN(Cc2cccc(-c3cccs3)c2)CC1)C1CCCC1,i,nt,i,nt
Cc1cn2nc(C(=O)N3CCC(NC(=O)c4cccc(N(C)C)c4)CC3)cc2c(=O)[nH]1,i,35µM,i,i
Cc1cccc(C2c3cc(OCc4nc(C(=O)NCC5CC5)co4)ccc3CCN2C(=O)C2CC2)c1 (centres undefined),?,i,?,?
SMILES,HEK cytotox,FLuc inh,3T3 cytotox,hNpr1 antagonist
COc1ncccc1-c1cnc2n[nH]c(-c3ccccc3)c2n1,70.8µM,i,50.1µM,i
Cc1cc2cc(-c3c(C)noc3C)nc(NC3CC3)c2o1,?,i,?,i
COCCOC1CN(C2CCN(C(=O)COc3ccc(F)cc3)CC2)C12CCCCC2 (centres undefined),i,i,i,i
CN1CC(=O)N(C2CCC2)Cc2c1ncnc2N1CCCCC1,i,nt,i,nt
COCC(=O)NC[C@@H]1C=C(C)[C@H](Cc2nc3ccc(C(=O)OC)cc3[nH]2)C[C@H]1C(C)C,63µM,i,100µM,i
O=C(NC1CCCN(c2cc(-c3ccc(F)cc3)[nH]n2)C1)c1ccc2cc[nH]c2c1 (centres undefined),35.5µM,28.2µM,35.5µM,i
COc1cccc(NC(=O)O[C@@H]2CO[C@H]3[C@@H]2OC[C@@H]3Nc2nccc(-c3cccc(F)c3)n2)c1,44.7µM,i,?,i
O=C(Cc1cccs1)N1CCCN(c2cc(-c3ccc(Br)cc3)[nH]n2)CC1,44.7µM,i,35.5µM,?
O=C(COc1ccc(Cl)cc1)N1CCC(c2n[nH]c(=O)n2Cc2ccc(F)cc2)CC1,?,i,3.2µM,i
COc1ccc(-c2cc(N3CCC(NC(=O)c4ccc(Cl)cc4)CC3)n[nH]2)cc1,45µM,i,?,?
CNC(=O)CCn1ncc2cc(OCc3ccccc3-c3ccc(OC)cc3C)ccc21,100µM,?,?,i
Cc1c(-c2ccc(F)cc2)[nH]c2ccc(CNC(=O)[C@@H]3CCCO3)cc12,50µM,35µM,?,i
CCN1CCC(OCCCNC(=O)C2(CCO)CC23CCOCC3)CC1 (centres undefined),i,i,i,i
COc1cc(CNC(=O)[C@@H]2COCC(=O)N2Cc2ccc(C)cc2)cc(OC)c1,i,nt,i,nt
CC1Oc2ccc(NS(=O)(=O)c3cccc(Cl)c3)cc2CN(Cc2ccccc2Cl)C1=O (centres undefined),?,i,22.4µM,i
CN1CC(=O)N(C2CCNC2)Cc2c1ncnc2N1CCC(c2ccccc2)CC1 (centres undefined),i,nt,i,nt
Cc1noc(C)c1-c1cc2c(cc(C)n2C)c(-c2ccccc2)n1,?,i,50µM,i
COc1ccc(-c2ccc(C(=O)Nc3ccccc3Cl)cc2)nn1,?,nt,i,nt
CCCC(=O)N1CCC(N2C(=O)N(Cc3cccnc3)CC23CCOC3)CC1 (centres undefined),i,nt,?,nt
CC(NC(=O)NC1CCN(Cc2ccc(-c3ccsc3)cc2)C1)c1ccccc1 (centres undefined),i,nt,i,nt
CC(=O)NCc1nnc2n1C(C(=O)NCCCc1ccccc1)CC2 (centres undefined),i,nt,i,nt
COc1cc(OC)cc(C(=O)NC2CCN(c3cc(-c4ccc(F)cc4)[nH]n3)CC2)c1,?,i,35µM,i
Cc1noc(C)c1-c1cc2cc(CNC3CC3)oc2c(NC2CCN(C)CC2)n1,40µM,i,?,i
COc1cccc(CNC(=O)Cn2c(-c3ccccc3)nc(C)cc2=O)c1,?,i,i,i
COc1ccc(-c2cnc([C@@H]3COCCN3Cc3cccc(C#N)c3)[nH]2)cc1,?,i,i,i
SMILES,HEK cytotox,FLuc inh,3T3 cytotox,hNpr1 antagonist
O=C1CCN(C2CCN(Cc3ccccc3)CC2)CCCC(C(=O)NCc2ccccc2)CCN1 (centres undefined),i,i,i,i
COC(=O)[C@@H]1Cc2ncn(Cc3ccc(OC)cc3)c2CN1Cc1ccc(F)cc1,63µM,i,?,?
Cc1cc(=O)n(CC(=O)Nc2cccc(C(F)(F)F)c2)c(N2CCN(c3ccccc3)CC2)n1,?,i,?,i
O=C(NC1CCN(c2cc(-c3ccc(Cl)cc3)[nH]n2)C1)c1ccc2cc[nH]c2c1 (centres undefined),?,i,?,i
COc1ccc(NC(=O)Cn2cccc2-c2nc(-c3ccccc3)no2)cc1OC,31.6µM,i,31.6µM,i
COc1ccc(CN2Cc3[nH]cnc3C[C@H]2c2nc(-c3ccc4ccccc4c3)no2)cc1,45µM,i,40µM,i
